Results: the supplement of paper PMC10849652
The full data set covers some 8,800 targets. This sample favours those with a hit. About 0.5% of all pairs of compound and target were hits.

Columns and labels:
Test in all cases: log2 fold change, soluble protein after heating vs DMSO (PISA); higher = thermal stabilisation; K562 lysate, 10 uM; active = over 0.2 and 3.5 SD of the protein, either way, in both replicates (recomputed)
[1] = compound: NCC(=O)Nc1ccc(-n2nc(C(F)(F)F)cc2-c2ccc3c(ccc4ccccc43)c2)cc1
In short: (§1)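 K562 pellets were dounce-homogenised in PBS pH 7.4 with 1 mM MgCl2, and the crude extract at 1 mg/mL protein was treated with 10 μM compound for 30 min. Aliquots were heated for 3 min across 48°C-58°C, pooled, and brought to 0.5% NP-40 at 4°C; soluble protein was the supernatant after 21,000xg for 90 min. Soluble protein was quantified by TMTpro 16plex LC-MS/MS with channel sums equalised, and reported as log2 fold change in thermal stability against DMSO controls, with values from duplicates.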

vorinostat = compound: O=C(CCCCCCC(=O)Nc1ccccc1)NO [vorinostat]
In short: as §1

silmitasertib = compound: O=C(O)c1ccc2c(c1)nc(Nc1cccc(Cl)c1)c1ccncc12 [silmitasertib]
In short: as §1

[2] = compound: O=C1NC(=O)C(c2cnc3ccccn23)=C1c1cn2c3c(cc(F)cc13)CN(C(=O)N1CCCCC1)CC2
In short: as §1

entospletinib = compound: c1cn2cc(-c3ccc4cn[nH]c4c3)nc(Nc3ccc(N4CCOCC4)cc3)c2n1 [entospletinib]
In short: as §1

Measured: log2 fold change

ILRUN (UniProt Q9H6K1)
UniProt Q9H6K1, sequence (Q9H6K1 whole entry, looked up): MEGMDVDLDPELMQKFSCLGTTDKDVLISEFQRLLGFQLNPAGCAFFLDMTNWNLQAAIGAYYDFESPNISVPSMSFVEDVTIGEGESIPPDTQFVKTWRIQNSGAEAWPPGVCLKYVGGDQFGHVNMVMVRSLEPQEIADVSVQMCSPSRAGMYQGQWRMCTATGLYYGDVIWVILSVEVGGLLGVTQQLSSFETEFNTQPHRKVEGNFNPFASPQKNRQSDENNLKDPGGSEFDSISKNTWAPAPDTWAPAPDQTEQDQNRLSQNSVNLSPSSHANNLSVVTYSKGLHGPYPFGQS
inactive: [1] 0.002 | vorinostat -0.047 | silmitasertib 0.001 | [2] -0.01 | entospletinib -0.013

HMGB2 (UniProt P26583)
inactive: [1] 0.004 | vorinostat 0.122 | silmitasertib -0.052 | [2] 0.047 | entospletinib 0.003

GSTP1 (UniProt P09211)
UniProt P09211, sequence (P09211 whole entry, looked up): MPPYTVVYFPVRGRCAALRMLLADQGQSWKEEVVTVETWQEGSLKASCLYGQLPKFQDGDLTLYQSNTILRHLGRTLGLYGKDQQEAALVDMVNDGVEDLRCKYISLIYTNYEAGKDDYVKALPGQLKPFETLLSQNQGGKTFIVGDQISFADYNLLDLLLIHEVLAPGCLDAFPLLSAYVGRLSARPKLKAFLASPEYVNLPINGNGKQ
inactive: [1] -0.011 | silmitasertib 0.127 | [2] 0.04 | entospletinib -0.001
active: vorinostat -0.352

IARS2 (UniProt Q9NSE4)
UniProt Q9NSE4, sequence (Q9NSE4 whole entry, looked up): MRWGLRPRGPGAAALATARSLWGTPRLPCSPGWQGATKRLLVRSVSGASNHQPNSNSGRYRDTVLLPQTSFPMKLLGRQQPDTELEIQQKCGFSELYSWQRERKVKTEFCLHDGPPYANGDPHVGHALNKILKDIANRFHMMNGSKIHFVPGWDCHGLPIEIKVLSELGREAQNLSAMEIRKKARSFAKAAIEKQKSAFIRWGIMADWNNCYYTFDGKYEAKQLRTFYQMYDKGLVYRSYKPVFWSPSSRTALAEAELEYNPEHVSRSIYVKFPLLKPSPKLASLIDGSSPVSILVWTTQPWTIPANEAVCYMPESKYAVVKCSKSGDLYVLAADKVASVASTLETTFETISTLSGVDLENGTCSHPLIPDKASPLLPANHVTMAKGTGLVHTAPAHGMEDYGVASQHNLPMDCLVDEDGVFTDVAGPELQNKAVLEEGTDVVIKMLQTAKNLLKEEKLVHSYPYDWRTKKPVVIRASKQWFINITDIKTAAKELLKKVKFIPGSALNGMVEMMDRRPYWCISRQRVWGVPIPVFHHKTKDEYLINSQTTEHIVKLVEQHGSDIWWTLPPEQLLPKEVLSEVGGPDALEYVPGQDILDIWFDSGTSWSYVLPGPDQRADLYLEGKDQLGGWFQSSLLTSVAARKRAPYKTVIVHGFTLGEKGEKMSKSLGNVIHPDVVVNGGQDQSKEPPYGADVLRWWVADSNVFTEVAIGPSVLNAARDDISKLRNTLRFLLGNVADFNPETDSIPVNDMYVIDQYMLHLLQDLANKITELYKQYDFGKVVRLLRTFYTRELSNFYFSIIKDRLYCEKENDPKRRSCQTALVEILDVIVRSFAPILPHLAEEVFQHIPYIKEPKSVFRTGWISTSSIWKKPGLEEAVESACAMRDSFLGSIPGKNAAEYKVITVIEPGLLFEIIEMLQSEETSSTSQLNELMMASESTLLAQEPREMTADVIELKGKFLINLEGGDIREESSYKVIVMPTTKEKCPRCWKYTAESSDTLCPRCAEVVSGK
inactive: [1] -0.002 | vorinostat 0.079 | silmitasertib -0.01 | [2] -0.021 | entospletinib 0.01

GSK3B isoform 2 (UniProt P49841)
inactive: [1] 0.02 | vorinostat 0.253 | silmitasertib 0.421 | [2] 0.657 | entospletinib 0.05

INF2 (UniProt Q27J81)
inactive: [1] -0.023 | silmitasertib -0.027 | [2] 0.018 | entospletinib -0.09
active: vorinostat -0.333

KCT2 (UniProt Q8NC54)
UniProt Q8NC54, sequence (Q8NC54 whole entry, looked up): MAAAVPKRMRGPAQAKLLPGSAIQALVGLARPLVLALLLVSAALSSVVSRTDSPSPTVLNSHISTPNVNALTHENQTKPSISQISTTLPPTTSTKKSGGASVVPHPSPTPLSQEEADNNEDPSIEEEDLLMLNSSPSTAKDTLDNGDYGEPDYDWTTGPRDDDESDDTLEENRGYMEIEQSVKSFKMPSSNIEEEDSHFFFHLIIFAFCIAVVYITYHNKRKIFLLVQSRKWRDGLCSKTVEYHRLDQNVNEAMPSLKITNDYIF
inactive: [1] 0.015 | vorinostat 0.157 | silmitasertib 0.005 | [2] -0.04 | entospletinib -0.026

HLTF (UniProt Q14527)
active: vorinostat -0.246
inactive: [1] 0.046 | silmitasertib 0.101 | [2] -0.101 | entospletinib 0.017

HNRNPL (UniProt P14866)
active: vorinostat -0.445
inactive: [1] 0.005 | silmitasertib 0.072 | [2] 0.028 | entospletinib 0.007

HAUS2 (UniProt Q9NVX0)
inactive: [1] -0.052 | silmitasertib -0.037 | [2] 0.039 | entospletinib -0.029
active: vorinostat -0.514

INPP4A (UniProt Q96PE3)
inactive: [1] 0.016 | vorinostat -0.106 | silmitasertib 0.002 | [2] -0.013 | entospletinib 0.006

KATNBL1 (UniProt Q9H079)
inactive: [1] 0.111 | vorinostat -0.176 | silmitasertib -0.02 | [2] 0.144 | entospletinib 0.234

IRAK1 (UniProt P51617)
inactive: [1] -0.073 | silmitasertib 0.205 | [2] -0.014 | entospletinib 0.232
active: vorinostat -0.359

IGF2BP3 (UniProt O00425)
inactive: [1] -0.012 | silmitasertib 0.025 | [2] 0 | entospletinib 0.006
active: vorinostat -0.305

HNRNPUL1 (UniProt Q9BUJ2)
inactive: [1] -0.02 | vorinostat 0.122 | silmitasertib 0.012 | [2] -0.022 | entospletinib -0.02

HMGN4 (UniProt O00479)
inactive: [1] -0.095 | vorinostat 0.192 | silmitasertib -0.012 | [2] 0.067 | entospletinib 0.163

KHK isoform 2 (UniProt P50053)
UniProt P50053, sequence (P50053 whole entry, looked up): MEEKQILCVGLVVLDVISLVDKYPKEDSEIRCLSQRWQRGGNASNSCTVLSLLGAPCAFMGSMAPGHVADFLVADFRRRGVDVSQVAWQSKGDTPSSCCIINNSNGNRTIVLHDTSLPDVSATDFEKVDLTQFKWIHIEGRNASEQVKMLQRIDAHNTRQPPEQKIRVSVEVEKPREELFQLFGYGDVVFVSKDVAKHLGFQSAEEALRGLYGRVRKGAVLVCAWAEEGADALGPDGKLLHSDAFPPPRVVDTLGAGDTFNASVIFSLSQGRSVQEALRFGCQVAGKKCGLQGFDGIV
inactive: [1] 0.035 | vorinostat 0.045 | silmitasertib 0.018 | [2] -0.053 | entospletinib 0.033

GMDS (UniProt O60547)
UniProt O60547, sequence (O60547 whole entry, looked up): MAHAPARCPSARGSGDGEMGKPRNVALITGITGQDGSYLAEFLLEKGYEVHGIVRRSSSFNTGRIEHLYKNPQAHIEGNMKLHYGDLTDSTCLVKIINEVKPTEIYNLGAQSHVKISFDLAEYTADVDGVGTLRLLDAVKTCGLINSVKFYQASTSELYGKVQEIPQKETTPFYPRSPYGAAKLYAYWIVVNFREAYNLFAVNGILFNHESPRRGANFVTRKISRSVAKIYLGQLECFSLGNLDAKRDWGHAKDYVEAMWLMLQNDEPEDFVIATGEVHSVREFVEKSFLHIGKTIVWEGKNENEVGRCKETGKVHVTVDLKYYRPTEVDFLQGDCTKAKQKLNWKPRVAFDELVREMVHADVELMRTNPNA
inactive: [1] 0.027 | silmitasertib 0.041 | [2] -0.016 | entospletinib 0.032
active: vorinostat -0.309

HDHD5 (UniProt Q9BXW7)
UniProt Q9BXW7, sequence (Q9BXW7 whole entry, looked up): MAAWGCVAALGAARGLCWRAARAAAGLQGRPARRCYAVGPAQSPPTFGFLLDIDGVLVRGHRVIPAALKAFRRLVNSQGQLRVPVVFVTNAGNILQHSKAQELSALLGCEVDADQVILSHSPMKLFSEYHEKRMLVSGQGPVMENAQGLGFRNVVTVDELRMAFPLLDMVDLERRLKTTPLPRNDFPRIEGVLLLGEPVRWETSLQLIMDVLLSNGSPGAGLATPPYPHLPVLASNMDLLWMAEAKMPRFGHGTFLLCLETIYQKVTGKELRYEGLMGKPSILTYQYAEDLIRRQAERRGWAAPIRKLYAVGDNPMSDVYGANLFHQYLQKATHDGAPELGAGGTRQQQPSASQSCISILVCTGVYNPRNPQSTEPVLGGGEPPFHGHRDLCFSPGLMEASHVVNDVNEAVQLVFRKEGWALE
inactive: [1] 0.018 | silmitasertib 0.043 | [2] -0.002 | entospletinib -0.059
active: vorinostat -0.249

HMGB1 (UniProt P09429)
UniProt P09429, sequence (P09429 whole entry, looked up): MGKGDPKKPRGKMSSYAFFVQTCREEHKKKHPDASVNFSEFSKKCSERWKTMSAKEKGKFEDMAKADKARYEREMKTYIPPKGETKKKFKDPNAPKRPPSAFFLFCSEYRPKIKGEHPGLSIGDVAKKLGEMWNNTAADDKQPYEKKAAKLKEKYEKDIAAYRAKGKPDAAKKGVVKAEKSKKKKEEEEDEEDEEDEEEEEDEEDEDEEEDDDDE
inactive: [1] -0.024 | vorinostat 0.083 | silmitasertib 0.017 | [2] 0.098 | entospletinib -0.014

HIST2H2AA3 (UniProt Q6FI13)
inactive: [1] -0.056 | vorinostat 0.12 | silmitasertib -0.073 | [2] 0.068 | entospletinib -0.106

HSPA8 (UniProt E9PK54)
inactive: [1] 0.068 | vorinostat -0.004 | silmitasertib -0.037 | [2] -0.022 | entospletinib 0.012

HSP90AA4P (UniProt Q58FG1)
inactive: [1] 0.026 | vorinostat 0.047 | silmitasertib -0.087 | [2] -0.047 | entospletinib 0.017

GTPBP2 (UniProt Q9BX10)
UniProt Q9BX10, sequence (Q9BX10 whole entry, looked up): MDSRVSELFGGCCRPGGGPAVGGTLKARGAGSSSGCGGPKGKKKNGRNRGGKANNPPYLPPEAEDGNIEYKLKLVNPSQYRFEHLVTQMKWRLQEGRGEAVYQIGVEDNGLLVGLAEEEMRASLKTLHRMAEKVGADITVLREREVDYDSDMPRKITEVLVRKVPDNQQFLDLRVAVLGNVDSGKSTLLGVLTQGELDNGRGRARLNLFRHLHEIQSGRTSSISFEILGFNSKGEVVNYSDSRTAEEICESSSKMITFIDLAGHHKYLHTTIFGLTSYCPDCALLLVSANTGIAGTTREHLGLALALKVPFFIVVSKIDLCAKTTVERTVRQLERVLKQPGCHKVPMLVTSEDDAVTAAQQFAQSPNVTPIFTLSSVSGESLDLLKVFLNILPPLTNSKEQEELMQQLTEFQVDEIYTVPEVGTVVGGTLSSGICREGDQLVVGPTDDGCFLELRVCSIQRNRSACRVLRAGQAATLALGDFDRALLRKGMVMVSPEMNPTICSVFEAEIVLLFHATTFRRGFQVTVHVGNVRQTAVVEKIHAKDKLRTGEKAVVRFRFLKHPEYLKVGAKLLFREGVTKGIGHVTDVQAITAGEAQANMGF
inactive: [1] 0.029 | silmitasertib 0 | [2] -0.003 | entospletinib 0.056
active: vorinostat -0.289

KHDRBS1 (UniProt Q07666)
active: vorinostat -0.583
inactive: [1] 0.005 | silmitasertib 0.018 | [2] 0.016 | entospletinib 0.008

GOLGA1 (UniProt Q92805)
UniProt Q92805, sequence (Q92805 whole entry, looked up): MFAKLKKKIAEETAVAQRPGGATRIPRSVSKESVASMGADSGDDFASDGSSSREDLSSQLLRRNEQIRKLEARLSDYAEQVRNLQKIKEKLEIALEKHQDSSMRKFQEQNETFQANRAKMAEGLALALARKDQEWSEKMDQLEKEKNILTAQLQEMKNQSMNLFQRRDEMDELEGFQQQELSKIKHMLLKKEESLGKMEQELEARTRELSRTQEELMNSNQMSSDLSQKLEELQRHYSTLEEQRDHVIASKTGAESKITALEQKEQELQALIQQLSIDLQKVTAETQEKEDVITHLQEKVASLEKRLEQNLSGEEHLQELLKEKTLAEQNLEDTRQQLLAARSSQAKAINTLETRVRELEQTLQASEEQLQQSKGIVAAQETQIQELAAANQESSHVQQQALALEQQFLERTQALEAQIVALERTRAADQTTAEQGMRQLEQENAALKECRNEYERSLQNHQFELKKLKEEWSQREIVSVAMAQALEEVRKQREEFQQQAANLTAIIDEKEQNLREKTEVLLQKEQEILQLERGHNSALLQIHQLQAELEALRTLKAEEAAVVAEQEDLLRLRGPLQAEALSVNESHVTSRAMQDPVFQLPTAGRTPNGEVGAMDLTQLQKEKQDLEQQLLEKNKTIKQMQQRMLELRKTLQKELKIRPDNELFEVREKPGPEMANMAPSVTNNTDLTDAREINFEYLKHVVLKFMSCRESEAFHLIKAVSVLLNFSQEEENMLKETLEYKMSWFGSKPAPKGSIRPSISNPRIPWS
inactive: [1] 0.048 | vorinostat 0.07 | silmitasertib 0.01 | [2] -0.076 | entospletinib -0.014

HARS (UniProt P12081)
UniProt P12081, sequence (P12081 whole entry, looked up): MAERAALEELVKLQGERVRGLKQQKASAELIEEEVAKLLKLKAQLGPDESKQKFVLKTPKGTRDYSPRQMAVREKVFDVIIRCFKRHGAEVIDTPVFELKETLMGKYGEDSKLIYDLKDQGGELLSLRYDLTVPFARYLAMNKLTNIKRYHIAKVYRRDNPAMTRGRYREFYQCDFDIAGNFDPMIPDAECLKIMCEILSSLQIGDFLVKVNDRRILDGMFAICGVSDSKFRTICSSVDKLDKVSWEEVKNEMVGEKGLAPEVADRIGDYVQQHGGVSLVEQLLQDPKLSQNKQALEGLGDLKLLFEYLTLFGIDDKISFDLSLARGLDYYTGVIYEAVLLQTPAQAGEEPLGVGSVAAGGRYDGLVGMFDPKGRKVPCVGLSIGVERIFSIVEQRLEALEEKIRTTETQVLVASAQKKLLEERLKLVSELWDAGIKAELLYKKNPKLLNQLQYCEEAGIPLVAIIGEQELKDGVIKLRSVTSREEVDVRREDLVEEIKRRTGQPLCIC
inactive: [1] -0.031 | vorinostat -0.003 | silmitasertib 0.02 | [2] -0.054 | entospletinib 0.001
